Experimental data taken from PubChem BioAssay (NCI).
The panel holds about 83,000 compounds, 20% with a hit somewhere; the sample as a whole holds those more often.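 Results are percent growth after 48 hours of single-concentration exposure. 100 means growth as in untreated cells, lower positive values show inhibition; negative values down to -100 show cell death.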 Active and inactive are the calls of the source. The calls were made as follows: active = growth percent below 10; inactive = the rest.

system: COLO 205 colon; assay: NCI-60 one-dose screen, 48 h (100 = growth as untreated, 0 = no growth, -100 = all killed); settings: 10 µM unless noted

Compound	growth
CC(=O)OC[C@@]1(C)C2CC[C@]3(C)C(CC=C4C5CC(C)(C)CC[C@]5(C(=O)Nc5cccc(C)c5)CC[C@]43C)[C@@]2(C)C[C@@H](OC(C)=O)[C@@H]1OC(C)=O (stereo partly specified)	45.7% (inactive)
CCCCc1c(Nn2cnnn2)no[n+]1[O-]	60.8% (inactive)
CC(C)Sc1nc(NCCc2c[nH]c3ccccc23)c(C#N)c(-c2ccc(F)cc2)n1	28.9% (inactive)
C=C1CCC2C3(C)COC(c4ccc(F)cc4)OC3CCC2(C)C1CC(O)C1=CCOC1=O (stereo unspecified)	22.8% (inactive)
NS(=O)(=O)c1ccc(N=Nc2c(O)n(CC(=O)Nc3ccccc3Cl)c3ccccc23)cc1	-19.1% (active)
Cc1ccccc1[C@H]1C(C(=O)c2ccc(Cl)cc2)C2(N[C@@H]1c1ccccc1)C(=O)Nc1ccc(Cl)cc12 (stereo partly specified)	-75.7% (active)
CCCCCCCCc1ccc(S(=O)(=O)Nc2ccc(CC)cc2C(=O)O)cc1	121% (inactive)
CCC(C)(C)c1ccc(OCCCCN2CCN(c3ccncc3)CC2)cc1	-81.9% (active)
COc1ccc(C(=O)/C=C/c2ccc(Oc3nc(Nc4ccc(F)cc4)nc(N(C)C)n3)c(OC)c2)cc1	93.1% (inactive)
S=c1c2ccccc2nc2n1CCc1c-2[nH]c2ccccc12	90.7% (inactive)
CCOC(=O)COc1c(OC)c(OC)cc2oc(-c3cccc(C(=O)Nc4ccc(Cl)cc4)c3)cc(=O)c12	39.8% (inactive)
